A short description of test [1]: Validation screen for small molecules that induce genotoxicity in human embryonic kidney (HEK293T) cells expressing luciferase-tagged ELG1 (AID 493106). Also: 0% is about no effect. The method in brief:
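Reporter-gene quantitative HTS in HEK293T cells carrying luciferase-tagged ELG1, whose level climbs under genotoxic stress. Compound exposure lasts 16 hr at 37 °C before luciferase detection.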

Test [2] deals with ATPase family AAA domain-containing protein 5 (Homo sapiens) (UniProt Q96QE3). Briefly: Validation screen for small molecules that inhibit ELG1-dependent DNA repair in human embryonic kidney (HEK293T) cells expressing luciferase-tagged ELG1 (AID 493107). Also: nearly all actives have a fitted effect of over 70% in size. Also: potency is read from the fitted curve at half-maximal effect. Put shortly: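 Quantitative HTS in HEK293T cells carrying luciferase-tagged ELG1, stimulated with 5-fluorouridine alongside compound for 16 hr. Loss of luciferase signal marks inhibition of ELG1 response.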

In test [3] the target is Thyrotropin-releasing hormone receptor (Homo sapiens) (UniProt P34981). In words: qHTS for Small Molecule Agonists and Allosteric Enhancers of Human TRH Receptor: Validation Screen for Agonists (AID 493127;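 active = calcium activation more than 3 SD above the typical response in the agonist read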;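 also: intracellular calcium rise by fluo-8 fluorescence before TRH EC20 addition; 0% is about no effect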). Particulars: TRH receptor agonist cell assay; at 2 µM; stronger effect = higher value. The method in brief:
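Gq-coupled calcium mobilization in TRHR cells after compound addition, monitored kinetically with fluo-8 dye on an FDSS reader.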
(In qHTS, concentration-response curves come from the screen itself.)

Test [4] in a line: qHTS for Inhibitors of Cell Surface uPA Generation: Validation Assay (AID 493164).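 Also: RAW 264.7 macrophage cells exposed to compound for 18 h; 0% is about no effect.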 Put shortly: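 RAW 264.7, 4000 cells/well, o/n plating; cpd 7-pt 1:5 dilution 2.45 nM–38.3 uM final; 18 h, 37 C/5% CO2; ATP-Lite, 5 s luminescence exposure.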
Test [5] deals with Galactokinase (Homo sapiens) (UniProt P51570). Briefly: qHTS Validation Assay for Inhibitors of Human Galactokinase (GALK) (AID 493189). Also: 0% is about no effect. The method in brief:
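5 nM GALK / 100 uM galactose / 35 uM ATP, 20 mM HEPES pH8.0, 5 mM MgCl2, 60 mM NaCl, 1 mM DTT, 0.01% BSA (final). RT 1 h; Kinase-Glo Plus luminescence.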

The nature of test [6]: Validation screen for small molecules that induce DNA re-replication in SW480 colon adenocarcinoma cells (AID 504364). Also: 0% is about no effect. The method in brief: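 Cells are treated 48 hr with test compound, stained 40 min with Hoechst at 37 C, and scanned for nuclear fluorescence; compounds inducing re-replication increase nuclei with elevated intensity.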
Test [7] has as its target Peptidyl-prolyl cis-trans isomerase NIMA-interacting 1 (Homo sapiens) (UniProt Q13526). Briefly: qHTS Validation Assay to Find Inhibitors of Pin1 (AID 504536; active = well fitted inhibition curve with a large enough effect in the polarisation, with a control signal flat, not every such curve was filed as active; the % refers to the polarisation;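 also: 0% = full Pin1 enzyme wells and -100% = no-enzyme wells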). The method in brief: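 Fluorescence polarization competition: compounds (titration) displace HiFluor-488-labeled Pin1-1b peptide from Pin1 (0.3 uM final) in pH 7.5 HEPES buffer with DTT, 10 min at room temperature; %Activity normalized to no-enzyme wells, curves fitted.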

In test [8] the target is phosphoglycerate mutase (Leishmania major) (UniProt Q4Q090). Briefly: qHTS Validation Assay to Find Inhibitors of Phosphoglycerate Mutase (AID 504548).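 Also: end-point luminescence from Kinase-GloPlus after the PGAM reaction; series mostly up to about 58 µM; % is scaled to controls: 0 for no effect and ±100 for the full control effect.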 The method in brief:
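Inhibition of L. major PGAM was assessed by Kinase-GloPlus luminescence following a 45-minute room-temperature reaction with enzyme at 1.25nM final.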

The nature of test [9]: qHTS for Inhibitors of ATXN expression: Validation of Cytotoxic Assay (AID 588349).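 Also: cells exposed to compound for 72 hr; % is scaled to controls: 0 for no effect and ±100 for the full control effect.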 Put shortly: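 HEK293, compound dose series, 72 hr / 37 degrees C; viability via CellTiter Glo (intracellular ATP).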
Test [10] is described as follows: qHTS for Inhibitors of ATXN expression: Validation (AID 588378). Also: series mostly up to about 57 µM; % is scaled to controls: 0 for no effect and ±100 for the full control effect; nearly all actives have a fitted effect of over 75% in size. Put shortly:
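Compounds were pinned onto attached HEK293 cells carrying an ATXN2-firefly luciferase construct and incubated 24 hrs at 37 degrees C. Each well then received a fluorescent viability reagent followed by luciferase substrate for end-point luminescence.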

Test [11] is described as follows: Nrf2 qHTS screen for inhibitors: Validation (AID 493153; active = well fitted inhibition curve with a large enough effect in the main read-out, with a control signal flat, not every such curve was filed as active). Particulars: Potency: luciferase luminescence; viability change: measured here: cytotoxicity max response. The method in brief:
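Dose-response validation uses reporter A549 cells with firefly luciferase under an antioxidant response element. Compounds stay on cells 18-24 h at 37°C, and luminescence indicates Nrf2-driven transcription.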

Test [12] has as its target Phosphoglycerate kinase, glycosomal (Trypanosoma brucei brucei) (UniProt P07378). In words: qHTS Validation Assay to Find Inhibitors of Phosphoglycerate Kinase (AID 504547).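 Also: control wells lack PGK and mark full inhibition.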 The method in brief:
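PGK activity was coupled to GAPDH (100nM final), which generates the unstable substrate 1,3-bisphosphoglycerate in-well. Reactions ran 60 minutes at room temperature in 100mM TEA pH 7.6, 5mM MgCl2, 0.01% Tween-20, then Kinase-Glo Plus luminescence was read.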

The target of test [13] is Ubiquitin carboxyl-terminal hydrolase 1 (Homo sapiens) (UniProt O94782). In words: Inhibitors of USP1/UAF1: Pilot qHTS (AID 504865).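 Also: rhodamine fluorescence freed from ubiquitin-rhodamine substrate followed over time; top concentration of the series differs between compounds; % is scaled to controls: 0 for no effect and ±100 for the full control effect; nearly all actives have a fitted effect of over 35% in size.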 Put shortly:
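In 50mM HEPES pH 7.8 containing 0.5mM EDTA, 1mM TCEP, 0.1 mg/ml BSA and 0.01% Tween-20, 1nM USP1/UAF1 is exposed to compound for 15 min, then Ub-Rho (150nM final) is added and fluorescence is read over time.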

The target in test [14] is Estrogen receptor (Homo sapiens) (UniProt P03372). In words: qHTS assay for small molecule antagonists of estrogen receptor alpha signaling (AID 588513; active = well fitted curve in the direction sought with a large enough effect in the signal ratio, with a control signal flat, not every such curve was filed as active; the % refers to the signal ratio; also: % is scaled to controls: 0 for no effect and ±100 for the full control effect). Put shortly:
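Fluorescence from CCF4 substrate after 2 h at room temperature gave reporter activity; cells had been exposed to compound and 0.5nM 17-beta-estradiol for 18 h at 37 C. Hill-equation fitting yielded IC50 and maximal response.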

Test [15] has the same target. In words: qHTS assay for small molecule agonists of estrogen receptor alpha signaling (AID 588514; calls by dose curve;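 also: 0% = vehicle only and 100% = reference agonist; nearly all actives have a fitted effect of over 70% in size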). The method in brief: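 Reporter-gene assay. […] controls beta-lactamase in HEK 293 GripTite cells; after 18 hrs with compound, CCF4 substrate is added for 2 hrs and fluorescence is read.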
The target of test [16] is DNA dC->dU-editing enzyme APOBEC-3G (Homo sapiens) (UniProt Q9HC16). Briefly: qHTS for inhibitors of Vif-A3G interactions: Validation (AID 588379). Also: 0% is about no effect. The method in brief:
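HeLa cells stably expressing Vif and A3G-eYFP, 700 cells/well, incubated overnight at 37 deg C, then exposed to compound overnight at 37 deg C. Inhibition of Vif-mediated degradation read as increased yellow fluorescence (Ex 488/Em 500-530) by laser-scanning cytometry.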

The target in test [17] is ATP-dependent 6-phosphofructokinase (Trypanosoma brucei brucei) (UniProt O15648). Briefly: qHTS Assay to Find Inhibitors of T. brucei phosphofructokinase: hit validation (AID 492961). Also: series mostly up to about 51 µM; % is scaled to controls: 0 for no effect and ±100 for the full control effect. Put shortly: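 Luminescence from ADP-Glo reports ADP generated as T. brucei PFK (1.25 nM) phosphorylates 0.5 mM fructose-6-phosphate using 0.1 mM ATP. Reactions ran 45 min at room temperature, pH 8.0.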

SMILES strings stand for the structures. Results filed as inconclusive are left out. The source made the active and inactive calls. Unless noted, calls follow the shape of the dose curve; as a rule, active = well fitted curve in the direction sought with a large enough effect; inconclusive = small, poorly fitted or top-dose-only effect, or another doubt; inactive = no such curve, though single readings can be large; an effect the other way counts as inactive or inconclusive.

Chain of Ubiquitin carboxyl-terminal hydrolase 1 (Homo sapiens) (O94782 whole entry, looked up): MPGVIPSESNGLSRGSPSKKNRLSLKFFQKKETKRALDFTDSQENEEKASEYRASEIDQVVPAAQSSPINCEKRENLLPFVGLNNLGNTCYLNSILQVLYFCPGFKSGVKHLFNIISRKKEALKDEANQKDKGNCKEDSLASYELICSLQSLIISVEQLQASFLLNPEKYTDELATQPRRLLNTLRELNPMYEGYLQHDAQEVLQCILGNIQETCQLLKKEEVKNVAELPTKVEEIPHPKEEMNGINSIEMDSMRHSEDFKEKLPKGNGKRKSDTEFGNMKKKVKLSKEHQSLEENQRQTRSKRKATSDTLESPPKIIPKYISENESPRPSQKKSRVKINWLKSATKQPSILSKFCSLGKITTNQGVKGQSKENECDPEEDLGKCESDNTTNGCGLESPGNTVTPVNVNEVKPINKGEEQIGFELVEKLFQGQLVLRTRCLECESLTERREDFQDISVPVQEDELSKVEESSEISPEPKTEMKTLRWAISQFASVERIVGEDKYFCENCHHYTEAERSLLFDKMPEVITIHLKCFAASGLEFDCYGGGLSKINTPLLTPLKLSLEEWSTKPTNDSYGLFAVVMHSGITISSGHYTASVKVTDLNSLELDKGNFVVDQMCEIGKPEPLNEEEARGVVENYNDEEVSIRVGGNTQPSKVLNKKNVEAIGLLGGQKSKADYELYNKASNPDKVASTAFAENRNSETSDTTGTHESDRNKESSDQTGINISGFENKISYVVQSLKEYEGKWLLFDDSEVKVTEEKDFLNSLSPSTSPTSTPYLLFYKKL
Chain of Phosphoglycerate kinase, glycosomal (Trypanosoma brucei brucei) (P07378 whole entry, looked up): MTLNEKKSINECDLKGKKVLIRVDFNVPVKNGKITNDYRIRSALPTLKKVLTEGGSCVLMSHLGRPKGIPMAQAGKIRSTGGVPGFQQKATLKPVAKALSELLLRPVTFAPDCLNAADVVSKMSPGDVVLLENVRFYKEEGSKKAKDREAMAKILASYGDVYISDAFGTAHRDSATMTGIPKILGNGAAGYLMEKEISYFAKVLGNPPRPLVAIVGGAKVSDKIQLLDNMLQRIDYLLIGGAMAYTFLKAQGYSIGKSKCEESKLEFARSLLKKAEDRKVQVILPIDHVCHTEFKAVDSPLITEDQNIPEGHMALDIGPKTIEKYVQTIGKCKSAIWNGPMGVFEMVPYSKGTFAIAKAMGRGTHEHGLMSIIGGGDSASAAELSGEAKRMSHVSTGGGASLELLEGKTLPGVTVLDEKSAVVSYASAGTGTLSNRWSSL
Chain of DNA dC->dU-editing enzyme APOBEC-3G (Homo sapiens) (Q9HC16 whole entry, looked up): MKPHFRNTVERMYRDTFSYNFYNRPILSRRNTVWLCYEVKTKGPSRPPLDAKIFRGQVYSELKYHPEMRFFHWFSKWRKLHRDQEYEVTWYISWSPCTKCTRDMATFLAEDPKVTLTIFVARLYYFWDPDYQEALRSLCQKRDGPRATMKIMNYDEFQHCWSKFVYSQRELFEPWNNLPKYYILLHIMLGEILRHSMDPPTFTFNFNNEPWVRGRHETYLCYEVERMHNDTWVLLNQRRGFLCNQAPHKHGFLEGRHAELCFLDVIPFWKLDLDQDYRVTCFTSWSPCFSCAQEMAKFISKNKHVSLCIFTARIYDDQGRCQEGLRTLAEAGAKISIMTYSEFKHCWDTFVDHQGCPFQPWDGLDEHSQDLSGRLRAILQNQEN
Chain of phosphoglycerate mutase (Leishmania major) (Q4Q090 1-553): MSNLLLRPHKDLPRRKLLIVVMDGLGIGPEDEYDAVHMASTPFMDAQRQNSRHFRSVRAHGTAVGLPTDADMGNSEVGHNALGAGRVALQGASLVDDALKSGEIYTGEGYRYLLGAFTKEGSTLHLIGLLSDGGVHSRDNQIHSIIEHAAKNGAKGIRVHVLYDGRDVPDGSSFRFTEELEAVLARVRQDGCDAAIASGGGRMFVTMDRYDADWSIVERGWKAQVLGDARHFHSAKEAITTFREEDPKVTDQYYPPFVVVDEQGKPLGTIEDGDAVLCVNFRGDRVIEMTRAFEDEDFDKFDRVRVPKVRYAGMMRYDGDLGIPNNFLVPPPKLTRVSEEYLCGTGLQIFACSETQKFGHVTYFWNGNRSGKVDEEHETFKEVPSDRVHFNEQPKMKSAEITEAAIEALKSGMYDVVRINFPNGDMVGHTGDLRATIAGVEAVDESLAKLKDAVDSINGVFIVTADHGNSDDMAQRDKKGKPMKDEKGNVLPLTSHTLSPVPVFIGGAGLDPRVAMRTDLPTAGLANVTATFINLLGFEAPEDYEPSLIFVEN
Chain of ATPase family AAA domain-containing protein 5 (Homo sapiens) (Q96QE3 whole entry, looked up, the tested form may be a part): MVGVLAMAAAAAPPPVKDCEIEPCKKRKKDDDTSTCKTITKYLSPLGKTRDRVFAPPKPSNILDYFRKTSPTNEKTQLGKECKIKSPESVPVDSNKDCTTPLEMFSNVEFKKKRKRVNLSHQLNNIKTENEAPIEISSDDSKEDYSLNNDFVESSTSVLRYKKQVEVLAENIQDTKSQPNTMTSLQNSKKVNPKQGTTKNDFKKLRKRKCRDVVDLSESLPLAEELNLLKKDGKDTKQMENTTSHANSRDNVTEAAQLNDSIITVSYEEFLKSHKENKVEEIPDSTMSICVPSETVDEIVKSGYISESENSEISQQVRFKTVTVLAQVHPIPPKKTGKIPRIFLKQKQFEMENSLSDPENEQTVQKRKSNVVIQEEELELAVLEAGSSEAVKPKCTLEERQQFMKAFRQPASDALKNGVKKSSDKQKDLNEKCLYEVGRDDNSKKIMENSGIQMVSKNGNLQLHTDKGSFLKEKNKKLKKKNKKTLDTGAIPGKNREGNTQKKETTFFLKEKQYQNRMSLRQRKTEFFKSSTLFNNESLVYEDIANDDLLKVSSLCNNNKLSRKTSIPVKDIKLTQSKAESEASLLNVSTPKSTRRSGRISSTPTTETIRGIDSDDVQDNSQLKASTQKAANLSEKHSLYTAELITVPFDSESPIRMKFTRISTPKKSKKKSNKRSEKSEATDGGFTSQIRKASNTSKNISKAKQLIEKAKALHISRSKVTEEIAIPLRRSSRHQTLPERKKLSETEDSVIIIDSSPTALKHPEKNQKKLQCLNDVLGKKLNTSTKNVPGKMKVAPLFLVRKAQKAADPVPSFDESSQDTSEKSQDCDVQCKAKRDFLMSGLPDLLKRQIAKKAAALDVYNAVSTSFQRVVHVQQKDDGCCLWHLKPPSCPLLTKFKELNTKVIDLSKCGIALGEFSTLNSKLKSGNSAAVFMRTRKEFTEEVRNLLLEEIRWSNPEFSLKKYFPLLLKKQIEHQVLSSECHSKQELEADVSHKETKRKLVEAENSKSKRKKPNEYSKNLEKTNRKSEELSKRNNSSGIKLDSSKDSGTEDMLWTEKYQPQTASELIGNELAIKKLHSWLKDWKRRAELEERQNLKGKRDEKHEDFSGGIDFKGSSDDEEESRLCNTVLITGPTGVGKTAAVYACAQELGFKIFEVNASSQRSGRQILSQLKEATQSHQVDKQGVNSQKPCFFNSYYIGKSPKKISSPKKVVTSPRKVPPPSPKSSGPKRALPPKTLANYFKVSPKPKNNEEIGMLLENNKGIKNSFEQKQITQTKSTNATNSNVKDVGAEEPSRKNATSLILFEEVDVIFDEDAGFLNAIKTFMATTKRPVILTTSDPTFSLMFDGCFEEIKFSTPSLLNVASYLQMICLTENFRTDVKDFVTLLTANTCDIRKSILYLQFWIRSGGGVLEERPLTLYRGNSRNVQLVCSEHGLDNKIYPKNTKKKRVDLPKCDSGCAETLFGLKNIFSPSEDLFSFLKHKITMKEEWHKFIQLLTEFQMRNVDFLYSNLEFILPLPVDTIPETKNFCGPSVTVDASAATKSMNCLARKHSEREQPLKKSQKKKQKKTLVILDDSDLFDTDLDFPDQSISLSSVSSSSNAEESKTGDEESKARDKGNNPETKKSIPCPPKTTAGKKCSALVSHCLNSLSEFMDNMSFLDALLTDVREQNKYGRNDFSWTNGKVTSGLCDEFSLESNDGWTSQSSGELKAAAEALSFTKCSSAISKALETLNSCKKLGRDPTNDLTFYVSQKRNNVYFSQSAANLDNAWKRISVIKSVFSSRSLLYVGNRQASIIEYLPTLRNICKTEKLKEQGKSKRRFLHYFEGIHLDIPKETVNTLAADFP
Chain of Peptidyl-prolyl cis-trans isomerase NIMA-interacting 1 (Homo sapiens) (Q13526 whole entry, looked up): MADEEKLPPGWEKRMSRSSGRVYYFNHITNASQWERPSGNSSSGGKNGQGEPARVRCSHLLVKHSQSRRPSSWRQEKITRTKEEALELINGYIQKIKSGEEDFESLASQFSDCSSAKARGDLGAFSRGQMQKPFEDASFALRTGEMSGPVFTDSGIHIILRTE
Chain of Thyrotropin-releasing hormone receptor (Homo sapiens) (P34981 whole entry, looked up): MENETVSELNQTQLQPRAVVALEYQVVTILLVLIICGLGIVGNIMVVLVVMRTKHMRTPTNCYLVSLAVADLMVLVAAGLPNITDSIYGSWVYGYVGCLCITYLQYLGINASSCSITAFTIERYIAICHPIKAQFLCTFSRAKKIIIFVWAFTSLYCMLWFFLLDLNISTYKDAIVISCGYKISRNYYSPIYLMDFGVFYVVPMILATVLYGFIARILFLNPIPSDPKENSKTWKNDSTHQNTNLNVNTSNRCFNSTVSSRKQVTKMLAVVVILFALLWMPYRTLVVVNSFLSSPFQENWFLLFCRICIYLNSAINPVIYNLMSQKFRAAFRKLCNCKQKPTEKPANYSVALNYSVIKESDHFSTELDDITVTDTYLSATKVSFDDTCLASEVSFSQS
Chain of Galactokinase (Homo sapiens) (P51570 whole entry, looked up): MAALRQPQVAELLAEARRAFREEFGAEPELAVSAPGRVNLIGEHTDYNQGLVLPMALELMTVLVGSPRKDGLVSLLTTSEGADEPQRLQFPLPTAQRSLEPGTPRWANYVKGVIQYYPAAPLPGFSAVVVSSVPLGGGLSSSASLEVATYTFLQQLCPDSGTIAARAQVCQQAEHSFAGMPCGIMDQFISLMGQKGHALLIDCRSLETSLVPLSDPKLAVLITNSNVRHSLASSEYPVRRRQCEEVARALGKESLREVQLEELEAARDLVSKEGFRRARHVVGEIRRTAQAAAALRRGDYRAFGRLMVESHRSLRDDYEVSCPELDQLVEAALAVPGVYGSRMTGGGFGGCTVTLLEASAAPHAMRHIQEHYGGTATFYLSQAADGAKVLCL

Regarding `O=C1NCN(c2ccccc2)C12CCN(CCCC(c1ccc(F)cc1)c1ccc(F)cc1)CC2`, the Potency result in test [1], in test [9] and in test [10] was “inactive” each time. Besides, the Potency in [2] was 25.9 µM (active). The activation in test [3] is 0.75% (inactive). Also, the compound was classed as inactive in [4], in test [5], in [6], in [7] and in [8].
On to `CCCCCN(CCCCC)C(=O)C(CCC(=O)O)NC(=O)c1ccc(Cl)c(Cl)c1` (stereo not drawn), for which the Potency result in test [1], in test [2], in test [11] and in test [13] was “inactive” in each case. For the same compound, in test [3], the activation was 1% (inactive). Besides, the viability change in test [11] was 3.55%. For the same compound, the outcome in test [4], in test [5], in test [6], in test [7], in test [12] and in test [8] was inactive.
Regarding `CCCNC(C)C(=O)Nc1ccccc1C` (stereo not drawn), the Potency entry in test [1], in test [2], in [11], in test [13] and in test [10] was “inactive” throughout. In addition, in [3], the activation is 1.5% (inactive). Further, the viability change in test [11] is -6.89%. The compound was called inactive in [4], in [5], in test [6], in [7], in [12] and in test [8].
For `Cc1ccc(S(=O)(=O)NC(=O)NN2CCCCCC2)cc1`, the Potency result in [1], in [2], in test [11], in test [9], in [10] and in [15] was “inactive” each time. Also, in test [3], the activation is 0.188% (inactive). For the same compound, the viability change in test [11] was -3.67%. For the same compound, the result in test [4], in test [5], in [6], in test [7], in test [8] and in test [14] was inactive.
`Cc1scc2c1N(C(=O)CN1CCN(C)CC1)c1ccccc1NC2=O`: the Potency result in [1], in [2], in [11], in [13] and in test [9] was “inactive” in each case. In test [11], the viability change is 3.95%. In addition, the compound was classed as inactive in test [4], in test [5], in [6], in [7], in [12] and in [8]. Besides, in test [16], the result was inactive.
As to `CN(C(=O)CCCOc1ccc2[nH]c(=O)ccc2c1)C1CCCCC1`, the compound was classed as inactive in test [17], in test [5], in test [6], in test [7], in [12] and in test [8]. In addition, the compound was classed as inactive in [16]. For the same compound, the Potency entry in [13] and in [9] was “inactive” in each case.
`C(=C\c1ccccc1)/CN1CCN(C(c2ccccc2)c2ccccc2)CC1`: the Potency result in test [1], in test [2], in [11] and in test [9] was “inactive” throughout. Further, the activation in [3] was 0.438% (inactive). The viability change in test [11] was -2.4%. In addition, the compound was called inactive in test [4], in [5], in [6], in [7], in test [12] and in test [8].
With `Brc1c(NC2=NCCN2)ccc2nccnc12`, the Potency entry in [1], in test [2], in [11], in test [13], in [9] and in test [10] was “inactive” throughout. Besides, the viability change in [11] was -1.27%. The result in test [4], in test [5], in [6], in test [7], in test [12] and in test [8] was inactive. The result in test [16] was inactive.
With `CNCCC(Oc1ccccc1OC)c1ccccc1` (stereo not drawn), the Potency result in test [1], in [2], in [11], in [13] and in test [9] was “inactive” throughout. Also, the activation in [3] was 2.38% (inactive). The viability change in test [11] amounted to 4.36%. Further, the outcome in test [4], in [5], in test [6], in test [7], in test [12] and in [8] was inactive.
With `CCC(=O)c1ccc2c(c1)N(CCCN(C)C)c1ccccc1S2`, the Potency result in test [1], in [2] and in test [13] was “inactive” in each case. For the same compound, the activation in test [3] was 1.56% (inactive). Also, the result in test [5], in test [6], in [7] and in test [8] was inactive.

(Values after PubChem BioAssay (NCATS).)
